Laboratory results from PubChem BioAssay (NCI).
About 83,000 compounds went through this panel and 20% of them were active in at least one assay; those are over-represented in the sample as a whole.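 Step 1: grow cells in 96-well plates. Step 2: add test compound at a single concentration. Step 3: incubate 48 h. Step 4: record percent growth.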 A number with no mark means an inactive call. Calls of active or inactive are those of the source. How the source made its calls: active means growth percent below 10; inactive means the rest.

How the values were obtained:
Assay in all cases: NCI-60 one-dose screen, 48 h (100 = growth as untreated, 0 = no growth, -100 = all killed)
Settings in all cases: 10 µM unless noted
SR leukemia = system: SR leukemia
RPMI-8226 leukemia = system: RPMI-8226 leukemia
OVCAR-8 ovarian = system: OVCAR-8 ovarian
OVCAR-5 ovarian = system: OVCAR-5 ovarian
OVCAR-4 ovarian = system: OVCAR-4 ovarian
SK-OV-3 ovarian = system: SK-OV-3 ovarian
IGROV1 ovarian = system: IGROV1 ovarian
OVCAR-3 ovarian = system: OVCAR-3 ovarian
HS 578T breast = system: HS 578T breast
NCI/ADR-RES ovarian = system: NCI/ADR-RES ovarian
T-47D breast = system: T-47D breast
BT-549 breast = system: BT-549 breast
MDA-MB-435 melanoma = system: MDA-MB-435 melanoma
SW-620 colon = system: SW-620 colon
MCF7 breast = system: MCF7 breast
HCT-116 colon = system: HCT-116 colon
HCC-2998 colon = system: HCC-2998 colon
KM12 colon = system: KM12 colon

Compound | growth (SR leukemia) | growth (RPMI-8226 leukemia) | growth (OVCAR-8 ovarian) | growth (OVCAR-5 ovarian) | growth (OVCAR-4 ovarian) | growth (SK-OV-3 ovarian) | growth (IGROV1 ovarian) | growth (OVCAR-3 ovarian) | growth (HS 578T breast) | growth (NCI/ADR-RES ovarian) | growth (T-47D breast) | growth (BT-549 breast) | growth (MDA-MB-435 melanoma) | growth (SW-620 colon) | growth (MCF7 breast) | growth (HCT-116 colon) | growth (HCC-2998 colon) | growth (KM12 colon)
O=C(Nc1ccncc1)C(=O)c1cn(S(=O)(=O)c2cccc(Cl)c2F)c2ccccc12 | 20% | 50.2% | 82.1% | 101% | 65.4% | 97.3% | 70.9% | 74.7% | 84.7% | 59.3% | 74.2% | 62.1% | 8.25% (active) | 59.6% | 35.2% | 31.3% | 66.4% | 63.1%
COc1ccc(/C(C)=N/NC(=O)CSc2nc3ccccc3c(=O)n2CCc2ccc(S(N)(=O)=O)cc2)cc1 | 40.2% | 5.61% (active) | -12.9% (active) | 55% | -54.1% (active) | -31.8% (active) | 19.1% | 16.6% | 29.5% | 79.4% | 22.3% | 64.2% | 16.7% | 54.6% | 59.1% | -47% (active) | 74.8% | 25.1%
O=C(CC(=O)C(F)(F)C(F)(F)C(F)(F)F)c1cc2ccccc2o1 | 101% | 109% | 102% | 103% | 98.6% | 105% | 110% | 106% | 103% | 102% | 96% | 111% | 104% | 97.6% | 103% | 102% | 113% | 104%
O=C(/C=C/c1ccccc1)c1c[nH]c2ccccc2c1=O | 10.8% | -15.9% (active) | -13.3% (active) | 3.5% (active) | 42.1% | 11.6% | -11.5% (active) | -60.9% (active) | -18.8% (active) | 0.29% (active) | 17.3% | -4.65% (active) | -18.4% (active) | -6.91% (active) | 10.6% | 0.346% (active) | 51.3% | 1.5% (active)
O=C(CCl)Nc1ccc2c(c1)C(=O)c1ccccc1C2=O | -10.3% (active) | -59.1% (active) | -27.3% (active) | 18.6% | 36.8% | 54.5% | -15.6% (active) | -87.1% (active) | 51.8% | 14.2% | -71% (active) | -45.3% (active) | 13.1% | -78.6% (active) | -25% (active) | -28.6% (active) | 69% | 54.9%
O=C1OC(/C=C/c2ccccc2)=NC/1=C/c1ccccc1[N+](=O)[O-] | 90.8% | 91.9% | 96.8% | 99.1% | 94.2% | 101% | 79.6% | 98.4% | 107% | 96.4% | 90.5% | 89.8% | 108% | 103% | 90.7% | 104% | 104% | 102%
O=c1c2cc(Cl)ccc2oc2ccc(OCCCCCN3CCCCC3)cc12 | 7.54% (active) | 38% | 55.1% | 75.4% | 80.6% | 98.3% | 72% | 67.1% | 80.5% | 71% | 60.1% | 64.6% | -24% (active) | 33.7% | 56.5% | 11.5% | 74.7% | 65%
CC(SC(C)C(=O)N/N=C/c1cccc(Cl)c1)C(=O)N/N=C\c1cccc(Cl)c1 (configuration not stated) | 15.8% | 64.4% | 68.1% | 115% | -11.1% (active) | 90.5% | 70.3% | -30.2% (active) | 86% | 94.5% | 87.8% | 102% | 72.8% | 27.7% | 49.1% | 2.39% (active) | 96.5% | 71.7%
COc1ccccc1CNCCCN1C(=O)c2ccc3c4c(ccc(c24)C1=O)C(=O)N(CCCCNCCCN)C3=O | 11.3% | 10.6% | -16% (active) | 69.8% | -90.4% (active) | 56.9% | -25% (active) | -30.4% (active) | 31.5% | 72.6% | -45.4% (active) | 58% | -70% (active) | -25% (active) | -41.7% (active) | -11% (active) | -6.41% (active) | 10.7%
